Source: PubChem BioAssay
Values without a mark were called inactive. Calls of active or inactive are those of the source. Cut-off read from the data, not from the text of the source, unless noted: active = inhibition above about 33%; inactive = the rest.

Experiments:
[1] = StAR promoter reporter inhibitors, counter-screen for LRH-1 inverse agonist project, cell-based, luminescence, high throughput (AID 651611; in the data active = inhibition above about 28%); conditions: StAR promoter luciferase reporter counterscreen, at 3.6 µM, active compounds read high
[2] = biological target: Nuclear receptor subfamily 5 group A member 2 (Homo sapiens) (UniProt O00482); assay: LRH-1 (NR5A2) inverse agonists, retest, confirmation, cell-based, luminescence (AID 651613; in the data active = inhibition above about 42%;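 note: HEK293T cells co-transfected with LRH-1 and StAR promoter luciferase reporter; 0% = vehicle wells and 100% = parental cells lacking receptor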); conditions: cell-based LRH-1 luciferase reporter, inverse agonism; at 3.6 µM; active compounds read high
[3] = biological target: Steroidogenic factor 1 (Homo sapiens) (UniProt Q13285); assay: SF1 (NR5A1) inverse agonists, counter-screen for LRH-1 inverse agonist project, cell-based, luminescence, high throughput (AID 651614; in the data active = inhibition above about 44%;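 note: cells cotransfected with StAR promoter reporter and SF1 expression vector; 0% = vehicle on cells with receptor and 100% = vehicle on cells lacking receptor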); conditions: cell-based SF1 luciferase reporter, at 3.6 µM, active compounds read high
[4] = VP16 transactivation reporter inhibitors, counter-screen for LRH-1 inverse agonist project, cell-based, luminescence, high throughput (AID 651615); conditions: Gal4-VP16 luciferase reporter cells, at 3.6 µM, active compounds read high

Chain of Steroidogenic factor 1 (Homo sapiens) (Q13285 whole entry, looked up, the tested form may be a part): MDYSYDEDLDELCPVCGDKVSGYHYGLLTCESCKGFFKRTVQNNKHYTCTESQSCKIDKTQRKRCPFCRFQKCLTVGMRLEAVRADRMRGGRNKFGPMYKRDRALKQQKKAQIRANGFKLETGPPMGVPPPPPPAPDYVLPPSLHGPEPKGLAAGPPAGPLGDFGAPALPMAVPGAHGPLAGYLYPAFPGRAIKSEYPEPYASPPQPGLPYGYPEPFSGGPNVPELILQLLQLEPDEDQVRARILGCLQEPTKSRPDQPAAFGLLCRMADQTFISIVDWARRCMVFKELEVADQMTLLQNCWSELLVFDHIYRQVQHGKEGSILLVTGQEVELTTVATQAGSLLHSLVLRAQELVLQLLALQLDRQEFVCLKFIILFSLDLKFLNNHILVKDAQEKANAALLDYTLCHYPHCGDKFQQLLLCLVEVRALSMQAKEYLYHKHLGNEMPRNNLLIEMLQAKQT
Chain of Nuclear receptor subfamily 5 group A member 2 (Homo sapiens) (O00482 whole entry, looked up): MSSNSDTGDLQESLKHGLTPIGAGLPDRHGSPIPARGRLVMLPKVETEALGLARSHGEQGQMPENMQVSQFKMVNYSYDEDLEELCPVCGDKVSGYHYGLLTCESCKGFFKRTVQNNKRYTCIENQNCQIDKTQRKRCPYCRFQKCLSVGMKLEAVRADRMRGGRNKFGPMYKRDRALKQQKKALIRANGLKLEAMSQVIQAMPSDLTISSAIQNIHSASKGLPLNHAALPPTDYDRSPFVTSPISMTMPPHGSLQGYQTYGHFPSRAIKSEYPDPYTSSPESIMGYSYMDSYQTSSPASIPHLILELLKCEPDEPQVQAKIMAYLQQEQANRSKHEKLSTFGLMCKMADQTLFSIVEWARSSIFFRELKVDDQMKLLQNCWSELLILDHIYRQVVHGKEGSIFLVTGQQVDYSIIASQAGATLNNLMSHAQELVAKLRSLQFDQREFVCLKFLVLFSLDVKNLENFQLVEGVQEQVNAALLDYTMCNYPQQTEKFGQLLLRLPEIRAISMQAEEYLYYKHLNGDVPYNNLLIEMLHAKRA

| SMILES | inhibition [1] | inhibition [2] | inhibition [3] | inhibition [4] |
| --- | --- | --- | --- | --- |
| CC(=O)Nc1cc(-c2cccc(N)c2)cn2c(-c3ccc(C(C)=O)cc3)cnc12 | 19.6% | 33.4% | 36.5% | -13.4% |
| COc1cc(-c2noc(C)c2-c2ccc(N(C)C)nc2)cc(OC)c1OC | 58.7% (active) | 53% (active) | 63.2% (active) | -0.05% |
| CCC(c1nnnn1-c1c(C)cccc1C)N1CCN(c2ccc(C(F)(F)F)cc2[N+](=O)[O-])CC1 (stereo not drawn) | 7.27% | 18.6% | 5.25% | 10% |
| CC(=O)Nc1ccc(NC(=O)COC(=O)c2c(C)nn(-c3ccccc3)c2C)cc1 | 10.2% | 51.6% (active) | 50.9% (active) | -22.5% |
| CCCN(CC(=O)Nc1ccc(C(N)=O)cc1)CC(=O)Nc1ccccc1C | 15.3% | 55.4% (active) | 53.9% (active) | 6.63% |
| CC(C(=O)OCC(=O)Nc1ccc2c(c1)OCO2)N1C(=O)c2ccccc2C1=O (stereo not drawn) | -2.26% | 49.2% (active) | 48.2% (active) | -12.4% |
| Cc1csc(=O)n1CCC(=O)OCC(=O)Nc1ccc(N2CCOCC2)cc1 | -7.54% | 54.1% (active) | 44.2% (active) | -3.02% |
| Cc1cc(C)nc(NC(=O)c2ccc([N+](=O)[O-])o2)n1 | 17.2% | 61.6% (active) | 53.4% (active) | -11.8% |
| CC(C)(C)c1ccc(C(=O)Nc2ccc(C(=O)NCc3cccnc3)cc2)cc1 | 82.1% (active) | 90.4% (active) | 93.2% (active) | 61% (active) |
| Cc1cc(C)c2c(=O)[nH]c(SCC(=O)Nc3ccc(Br)cc3)nc2n1 | 9.16% | 47.8% (active) | 30.6% | -6.94% |
| Cc1ccc(-c2csc(NC(=O)C3CCN(S(=O)(=O)c4cccs4)CC3)n2)cc1 | 15.3% | 58.5% (active) | 55.4% (active) | 47.9% (active) |
| O=C(Nc1ccc(S(=O)(=O)N2CCOCC2)cc1)c1cccc([N+](=O)[O-])c1 | -6.54% | 56.9% (active) | 50.2% (active) | -5.35% |
| COc1cc(C)c(C(=O)Oc2cc(C)c(C(=O)O)c(O)c2C)c(O)c1C | 14.9% | 73.8% (active) | 70.7% (active) | -10.6% |
| CC1(C(=O)NCc2ccc(Cl)cc2)CCN1C(=O)Cc1ccc(Cl)cc1Cl (stereo not drawn) | 16% | 44.1% (active) | 46.5% (active) | 4.22% |
| CCN1C(=O)c2cccc3c(S(=O)(=O)Nc4ccccc4O)ccc1c23 | 38.4% (active) | 34.1% | 36.2% | -88.6% |
| CCN(Cc1ccccc1)c1ccc(/C=N/NS(=O)(=O)c2ccc(C)c([N+](=O)[O-])c2)cc1 | 10.9% | 40.7% | 61.3% (active) | 9.15% |
| C/C(=N/N1CCN(Cc2cccc3ccccc23)CC1)c1cccnc1 | -12% | -17.6% | -2.52% | -2.08% |
| CCOC(=O)c1cccc(C2=CC(=O)CC(C)(C)C2)c1 | 1.21% | 46.3% (active) | 48.8% (active) | -12% |
| CCCN(CC(=O)Nc1ccccc1C)CC(=O)Nc1ccc(Br)cc1F | 8.48% | 58.6% (active) | 51.6% (active) | 1.69% |
| O=C(O)/C=C/C(=O)Nc1ccccc1SC(F)(F)C(F)(F)C(F)(F)F | 20.1% | 54.8% (active) | 45.5% (active) | 6.88% |
| COc1ccc(S(=O)(=O)N2CCN(CC(=O)Nc3ccc(C)c(F)c3)CC2)cc1 | 17.5% | 58.6% (active) | 51.9% (active) | -4.75% |
| Nc1cccc2nc3ccccc3cc12 | 21.7% | 104% (active) | 55.1% (active) | 92.2% (active) |
| COc1ccc(CCNC(=O)c2ccccc2NC(=O)CN2CCN(c3ccccc3O)CC2)cc1 | 33.3% (active) | 48% (active) | 50.4% (active) | -22.9% |
| CCOc1ccc(NC(=O)Cn2cc(C(=O)C3CC3)c3ccccc32)cc1 | 5.9% | 44.1% (active) | 37.5% | -14.7% |
| CCOc1ccc(NC(=O)Cn2cc(C(C)=O)c3ccccc32)cc1 | 22.7% | 78.3% (active) | 73.8% (active) | 41.9% (active) |
| COc1cccc(C2c3cc4c(cc3OC(N3CCOCC3)C2C)OCO4)c1O (stereo not drawn) | 11.7% | 51.8% (active) | 45.3% (active) | 21.4% |

| SMILES | inhibition [1] | inhibition [2] | inhibition [3] | inhibition [4] |
| --- | --- | --- | --- | --- |
| O=C(CN1C(=O)NC2(CCCCC2)C1=O)NCCc1c[nH]c2ccccc12 | 10.1% | 47.8% (active) | 56.5% (active) | 3.42% |
| S=C(Nc1cccnc1)Nc1cccc2cnccc12 | 9.29% | 17.3% | 26.2% | 17% |
| Cc1cc(OCC(=O)N2CCC(O)CC2)c2c(C)cc(=O)oc2c1 | 5.07% | 44.8% (active) | 35.2% | -6.7% |
| CC(=O)Nc1ccc(NC(=O)COC(=O)c2ccc([N+](=O)[O-])o2)cc1 | 12.7% | 60.1% (active) | 51.9% (active) | -5.51% |
| c1cnn(-c2nc(N3CCOCC3)nc(N3CCOCC3)n2)c1 | 29.5% (active) | 63.6% (active) | 48.2% (active) | 20.2% |
| C/C(=N\NC(N)=S)c1ccc(Cl)s1 | 16.8% | 55.8% (active) | 35.5% | 21.2% |
| Cc1ccc(N2CC(C(=O)Nc3nc4ccc(S(C)(=O)=O)cc4s3)CC2=O)cc1C (stereo not drawn) | 11.2% | 44.6% (active) | 34.7% | -2.05% |
| COc1ccc(S(=O)(=O)Nc2cc3c4c(oc3c3ccccc23)CCCC4=O)cc1 | 24.3% | 69.6% (active) | 65.9% (active) | -1.29% |
| O=C(Nc1nc2c(Cl)cccc2s1)c1ccc([N+](=O)[O-])o1 | 10.3% | 65.3% (active) | 62.2% (active) | -6.76% |
| COc1ccc(NC(=O)CN2C(=O)NC3(CCCC3)C2=O)cc1Cl | 2.83% | 54.6% (active) | 60.6% (active) | -7.78% |
| Cn1c(SCC(=O)Nc2ccc(N3CCOCC3)cc2)nnc1-c1ccccc1 | 0.41% | 46.2% (active) | 47.5% (active) | -12.2% |
| COc1ccc(CCNC(=O)CN2C(=O)NC3(CCCCC3)C2=O)cc1 | 11% | 53.9% (active) | 54% (active) | -6.08% |
| COc1ccc(NS(=O)(=O)c2ccc(-c3coc(C)n3)cc2)cc1OC | 15.6% | 65.6% (active) | 64.7% (active) | 51.4% (active) |
| O=C(NC1CCCC(C(F)(F)F)C1)c1ccc([N+](=O)[O-])o1 (stereo not drawn) | 15.8% | 65.4% (active) | 63% (active) | -1.15% |
| COc1ccc(N2CCN(C(=O)CSc3nc4ccccc4c(=O)[nH]3)CC2)cc1 | 12.5% | 46.8% (active) | 27.8% | -12.9% |
| O=C(Nc1ccccc1Cl)c1ccc([N+](=O)[O-])o1 | 29.4% (active) | 63.9% (active) | 75.9% (active) | -5.01% |
| COc1ccccc1NC(=O)c1ccc(NC(=O)CSc2nnnn2C)cc1 | 4.14% | 59% (active) | 55.5% (active) | -1.96% |
| O=C(Nc1ccc2oc(-c3cccnc3)nc2c1)c1ccc([N+](=O)[O-])o1 | 8.01% | 58.1% (active) | 62.5% (active) | -5.53% |
| Cc1ccc(C(=O)N/N=C\c2ccc([N+](=O)[O-])o2)cn1 | 24.3% | 59% (active) | 57% (active) | 0.83% |
| Cc1ccc(NC(=O)CNNC(=O)c2cccc([N+](=O)[O-])c2)cc1[N+](=O)[O-] | 2.1% | 34.6% | 31.3% | -5.02% |
| Cc1ccc(-n2c(SCC(=O)NCc3ccco3)nc3sc4c(c3c2=O)CC(C)(C)SC4)cc1 | 17.6% | 56.1% (active) | 44.8% (active) | 6.61% |
| COc1ccc(NC(=O)CSc2ncnc3c2cnn3Cc2ccccc2)cc1 | 16.1% | 49.6% (active) | 62.2% (active) | 2.38% |
| S=C(Nc1ccc(Br)cc1)Nc1ccc2c(c1)OCCO2 | -74.4% | -51.1% | -27.8% | -71.3% |
| C/C=C/c1ccc(OCCOc2ccc(C=O)cc2OC)c(OC)c1 | 11.4% | 44.7% (active) | 35.4% | 2.21% |
| COc1ccc(OC)c(CCNC(=O)C(C)n2nc(C)c3c(C)n(-c4ccc(C)cc4)nc3c2=O)c1 (stereo not drawn) | 15.2% | 64% (active) | 55.6% (active) | 51.2% (active) |
| COCC(C)n1c(-c2ccc3c(c2)NC(=O)CO3)csc1=Nc1ccc(OC(F)F)cc1 (stereo not drawn) | 10.3% | 79.3% (active) | 69.3% (active) | 34.4% (active) |
